In paper PMC7862700, “An all-to-all approach to the identification of sequence-specific readers for epigenetic DNA modifications on cytosine” one finds binding signal data, which are given here for one sequence.

What all share (test): DAPPL (digital affinity profiling via proximity ligation, sequencing); 10 mM Tris-HCl pH 7.5, 50 mM NaCl, 1 mM DTT, 4% glycerol, room temperature, 30 min; GST-TFs on glutathione beads, 16-mer random dsDNA library, 0.1% formaldehyde crosslink after washing; high values mean tight binding
Common to all, as to conditions: protein: recombinant; tags: N-terminal GST; dsDNA, one strand shown

The target in assay [1] is T1, FLI1 (Homo sapiens, UniProt Q01543 1-452).
T1 sequence: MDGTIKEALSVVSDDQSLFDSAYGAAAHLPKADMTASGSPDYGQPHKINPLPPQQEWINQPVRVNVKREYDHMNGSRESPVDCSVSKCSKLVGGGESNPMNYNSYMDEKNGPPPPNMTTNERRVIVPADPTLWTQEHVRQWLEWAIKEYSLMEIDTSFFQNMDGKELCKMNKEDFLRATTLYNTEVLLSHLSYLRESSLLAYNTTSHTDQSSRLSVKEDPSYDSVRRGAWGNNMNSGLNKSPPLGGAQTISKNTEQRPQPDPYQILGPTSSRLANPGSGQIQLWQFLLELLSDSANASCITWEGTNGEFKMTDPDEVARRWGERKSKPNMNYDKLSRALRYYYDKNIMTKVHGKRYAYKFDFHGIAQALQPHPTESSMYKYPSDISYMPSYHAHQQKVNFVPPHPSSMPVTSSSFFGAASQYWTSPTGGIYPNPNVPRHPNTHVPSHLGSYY
A digest of the protocol:
(§1)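 Binding signal is each hexamer's read frequency for a factor divided by its frequency in the tag-only sample. The factors were GST-fused human transcription factors from yeast, captured on glutathione beads, DNA-barcoded and pooled with that sample. Pools were incubated with 200 nmole of a random double-stranded 16-mer DNA library in Tris/NaCl/DTT/glycerol buffer at room temperature for 30 min, then washed, crosslinked with 0.1% formaldehyde, proximity-ligated with BsaI/T4 ligase (1 h, 37 °C), PCR-amplified and sequenced on an Illumina NextSeq500.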

Assay [2] addresses T2, ELK1 (Homo sapiens, UniProt P19419 1-428).
T2 sequence: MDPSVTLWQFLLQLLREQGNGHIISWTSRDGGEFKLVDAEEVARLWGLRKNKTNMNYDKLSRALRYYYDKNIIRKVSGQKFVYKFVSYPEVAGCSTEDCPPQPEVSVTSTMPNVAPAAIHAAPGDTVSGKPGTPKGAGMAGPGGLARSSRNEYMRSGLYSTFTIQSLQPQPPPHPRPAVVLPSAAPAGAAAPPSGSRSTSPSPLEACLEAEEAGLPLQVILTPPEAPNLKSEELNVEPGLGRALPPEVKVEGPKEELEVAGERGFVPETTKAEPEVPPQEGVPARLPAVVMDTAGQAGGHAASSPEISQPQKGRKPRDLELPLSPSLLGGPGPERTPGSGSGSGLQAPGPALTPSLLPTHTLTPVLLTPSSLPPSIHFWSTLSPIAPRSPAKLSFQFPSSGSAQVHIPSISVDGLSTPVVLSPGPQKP
A digest of the protocol: as §1

Assay [3] has as its target T3, GABPA (Homo sapiens, UniProt Q06546 1-454).
T3 sequence: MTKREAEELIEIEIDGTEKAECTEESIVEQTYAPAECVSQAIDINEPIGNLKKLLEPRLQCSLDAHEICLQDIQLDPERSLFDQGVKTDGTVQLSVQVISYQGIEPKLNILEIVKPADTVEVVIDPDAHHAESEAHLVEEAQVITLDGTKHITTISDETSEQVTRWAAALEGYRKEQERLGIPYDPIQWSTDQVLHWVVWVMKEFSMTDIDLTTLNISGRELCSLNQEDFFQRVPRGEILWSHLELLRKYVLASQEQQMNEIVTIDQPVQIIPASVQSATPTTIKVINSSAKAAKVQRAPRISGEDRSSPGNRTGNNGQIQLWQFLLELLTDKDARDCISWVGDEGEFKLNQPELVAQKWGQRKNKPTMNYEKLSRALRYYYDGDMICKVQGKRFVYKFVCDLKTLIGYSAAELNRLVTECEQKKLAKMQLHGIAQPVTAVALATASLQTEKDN
A digest of the protocol:
as §1

Assay [4] concerns the target T4, ERG (Homo sapiens, UniProt P11308 1-479).
T4 sequence: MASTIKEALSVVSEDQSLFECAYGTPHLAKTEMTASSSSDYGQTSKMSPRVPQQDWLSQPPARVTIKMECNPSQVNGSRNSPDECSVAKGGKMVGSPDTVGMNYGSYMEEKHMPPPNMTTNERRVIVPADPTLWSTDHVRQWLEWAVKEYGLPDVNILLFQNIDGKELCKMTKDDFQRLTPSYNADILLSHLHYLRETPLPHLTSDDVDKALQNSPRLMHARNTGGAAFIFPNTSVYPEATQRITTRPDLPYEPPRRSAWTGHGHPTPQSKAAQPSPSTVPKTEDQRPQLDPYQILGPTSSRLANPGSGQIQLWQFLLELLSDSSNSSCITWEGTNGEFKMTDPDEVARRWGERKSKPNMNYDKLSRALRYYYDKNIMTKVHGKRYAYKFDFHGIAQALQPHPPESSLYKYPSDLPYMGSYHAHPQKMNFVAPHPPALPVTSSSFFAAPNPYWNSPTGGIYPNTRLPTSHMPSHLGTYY
Summed up:
as §1

For assay [5], the target named is ELF1 (Homo sapiens, UniProt P32519 1-619). Summed up:
as §1

The target of assay [6] is T5, EHF (Homo sapiens, UniProt Q9NZC4 1-300).
T5 sequence: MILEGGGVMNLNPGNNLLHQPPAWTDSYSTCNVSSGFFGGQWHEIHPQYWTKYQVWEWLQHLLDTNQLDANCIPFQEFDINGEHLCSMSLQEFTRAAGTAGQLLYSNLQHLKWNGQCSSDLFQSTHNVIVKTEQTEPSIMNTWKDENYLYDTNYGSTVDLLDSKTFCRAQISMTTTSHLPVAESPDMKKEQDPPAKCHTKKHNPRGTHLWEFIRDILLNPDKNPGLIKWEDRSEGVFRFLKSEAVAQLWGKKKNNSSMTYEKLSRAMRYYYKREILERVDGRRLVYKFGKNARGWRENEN
Summed up: as §1

Assay [7] deals with SPI1 (Homo sapiens, UniProt P17947 1-270). A digest of the protocol: as §1
Assay [8] addresses SPIB (Homo sapiens, UniProt Q01892 1-262). Summed up: as §1
The target in assay [9] is T6, ELK3 (Homo sapiens, UniProt P41970 1-407).
T6 sequence: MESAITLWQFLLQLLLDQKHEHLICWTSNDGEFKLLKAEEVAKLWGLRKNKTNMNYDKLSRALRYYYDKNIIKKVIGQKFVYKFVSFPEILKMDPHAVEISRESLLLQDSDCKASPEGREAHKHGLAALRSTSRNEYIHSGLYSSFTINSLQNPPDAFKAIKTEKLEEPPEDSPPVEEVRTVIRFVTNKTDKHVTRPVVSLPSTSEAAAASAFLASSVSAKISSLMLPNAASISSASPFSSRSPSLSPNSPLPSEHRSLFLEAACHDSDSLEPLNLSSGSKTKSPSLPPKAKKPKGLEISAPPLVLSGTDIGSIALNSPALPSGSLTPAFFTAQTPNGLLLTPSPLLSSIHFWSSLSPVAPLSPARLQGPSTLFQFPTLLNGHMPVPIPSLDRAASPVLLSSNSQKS
A digest of the protocol: as §1

Assay [10] has as its target T7, FEV (Homo sapiens, UniProt Q99581 1-238).
T7 sequence: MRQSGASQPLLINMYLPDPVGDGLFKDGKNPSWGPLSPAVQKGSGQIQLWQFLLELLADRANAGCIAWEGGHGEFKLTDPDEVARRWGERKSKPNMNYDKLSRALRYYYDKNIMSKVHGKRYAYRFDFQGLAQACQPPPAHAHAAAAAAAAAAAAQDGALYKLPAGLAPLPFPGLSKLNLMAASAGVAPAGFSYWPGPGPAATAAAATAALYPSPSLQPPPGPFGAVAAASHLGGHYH
Summed up:
as §1

Assay [11] addresses ETV5 (Homo sapiens, UniProt P41161 1-510). Summed up: as §1
The target in assay [12] is T8, SPIC (Homo sapiens, UniProt Q8N5J4 1-248).
T8 sequence: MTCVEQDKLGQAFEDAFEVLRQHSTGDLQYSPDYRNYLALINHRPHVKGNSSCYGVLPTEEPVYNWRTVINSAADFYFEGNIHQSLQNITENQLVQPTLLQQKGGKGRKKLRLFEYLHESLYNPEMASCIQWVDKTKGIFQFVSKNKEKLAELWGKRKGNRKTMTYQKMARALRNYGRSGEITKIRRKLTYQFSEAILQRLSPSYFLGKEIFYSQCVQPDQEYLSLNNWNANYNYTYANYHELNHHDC
A digest of the protocol:
as §1

Assay [13] addresses ELF4 (Homo sapiens, UniProt Q99607 1-663). A digest of the protocol: as §1
In assay [14] the target is T9, ELK4 (Homo sapiens, UniProt P28324-2 1-405).
T9 sequence: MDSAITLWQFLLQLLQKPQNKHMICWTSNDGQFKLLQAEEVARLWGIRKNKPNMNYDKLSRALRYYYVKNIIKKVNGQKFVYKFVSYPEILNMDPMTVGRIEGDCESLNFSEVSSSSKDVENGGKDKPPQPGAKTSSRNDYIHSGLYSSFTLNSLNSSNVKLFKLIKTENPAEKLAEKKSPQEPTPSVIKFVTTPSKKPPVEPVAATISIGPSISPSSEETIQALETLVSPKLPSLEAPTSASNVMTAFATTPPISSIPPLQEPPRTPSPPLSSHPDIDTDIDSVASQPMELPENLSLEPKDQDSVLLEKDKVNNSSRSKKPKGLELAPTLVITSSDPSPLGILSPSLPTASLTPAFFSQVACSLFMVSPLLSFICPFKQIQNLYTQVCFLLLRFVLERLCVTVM
Summed up: as §1

The target in assay [15] is T10, ETV2 (Homo sapiens, UniProt O00321 1-342).
T10 sequence: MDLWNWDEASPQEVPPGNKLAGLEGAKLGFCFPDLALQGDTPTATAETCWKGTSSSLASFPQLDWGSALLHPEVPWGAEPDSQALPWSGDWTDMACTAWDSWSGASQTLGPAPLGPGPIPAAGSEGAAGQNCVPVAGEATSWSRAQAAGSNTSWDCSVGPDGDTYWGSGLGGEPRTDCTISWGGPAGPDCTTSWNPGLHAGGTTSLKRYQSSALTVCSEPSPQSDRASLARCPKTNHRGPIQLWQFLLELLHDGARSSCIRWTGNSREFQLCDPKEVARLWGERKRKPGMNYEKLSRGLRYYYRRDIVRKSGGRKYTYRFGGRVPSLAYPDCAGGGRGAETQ
Summed up:
as §1

In assay [16] the target is T11, ELF3 (Homo sapiens, UniProt P78545 1-371).
T11 sequence: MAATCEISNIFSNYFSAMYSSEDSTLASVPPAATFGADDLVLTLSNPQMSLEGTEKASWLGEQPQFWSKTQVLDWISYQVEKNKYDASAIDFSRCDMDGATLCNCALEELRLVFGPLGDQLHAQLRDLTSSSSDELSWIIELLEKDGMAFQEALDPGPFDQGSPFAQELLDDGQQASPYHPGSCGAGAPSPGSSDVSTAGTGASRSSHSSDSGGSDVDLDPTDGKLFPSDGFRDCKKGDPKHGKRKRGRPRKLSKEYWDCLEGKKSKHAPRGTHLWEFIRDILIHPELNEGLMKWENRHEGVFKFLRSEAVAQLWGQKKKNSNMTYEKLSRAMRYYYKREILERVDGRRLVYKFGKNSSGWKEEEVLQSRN
Summed up: as §1

Assay [17] has as its target CRX (Homo sapiens, UniProt O43186 1-299). A digest of the protocol: as §1
In assay [18] the target is ETV1 (Homo sapiens, UniProt P50549 1-477). A digest of the protocol: as §1
Chain of ETV1 (P50549 whole entry): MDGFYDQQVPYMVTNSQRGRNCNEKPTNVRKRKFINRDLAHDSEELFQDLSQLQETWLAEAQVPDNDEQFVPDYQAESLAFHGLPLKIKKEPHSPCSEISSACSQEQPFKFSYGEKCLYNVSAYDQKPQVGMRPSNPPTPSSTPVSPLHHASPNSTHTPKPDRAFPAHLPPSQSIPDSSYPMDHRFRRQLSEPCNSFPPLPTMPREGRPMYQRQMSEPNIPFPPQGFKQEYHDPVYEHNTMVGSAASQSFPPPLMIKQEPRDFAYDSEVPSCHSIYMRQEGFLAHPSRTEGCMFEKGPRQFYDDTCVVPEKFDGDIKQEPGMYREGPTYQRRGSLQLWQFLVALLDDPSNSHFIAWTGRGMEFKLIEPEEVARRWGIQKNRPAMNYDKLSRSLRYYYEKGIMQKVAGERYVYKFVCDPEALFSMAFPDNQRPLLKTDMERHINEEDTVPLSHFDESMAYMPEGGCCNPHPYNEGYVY

Chain of ELF4 (Q99607 whole entry): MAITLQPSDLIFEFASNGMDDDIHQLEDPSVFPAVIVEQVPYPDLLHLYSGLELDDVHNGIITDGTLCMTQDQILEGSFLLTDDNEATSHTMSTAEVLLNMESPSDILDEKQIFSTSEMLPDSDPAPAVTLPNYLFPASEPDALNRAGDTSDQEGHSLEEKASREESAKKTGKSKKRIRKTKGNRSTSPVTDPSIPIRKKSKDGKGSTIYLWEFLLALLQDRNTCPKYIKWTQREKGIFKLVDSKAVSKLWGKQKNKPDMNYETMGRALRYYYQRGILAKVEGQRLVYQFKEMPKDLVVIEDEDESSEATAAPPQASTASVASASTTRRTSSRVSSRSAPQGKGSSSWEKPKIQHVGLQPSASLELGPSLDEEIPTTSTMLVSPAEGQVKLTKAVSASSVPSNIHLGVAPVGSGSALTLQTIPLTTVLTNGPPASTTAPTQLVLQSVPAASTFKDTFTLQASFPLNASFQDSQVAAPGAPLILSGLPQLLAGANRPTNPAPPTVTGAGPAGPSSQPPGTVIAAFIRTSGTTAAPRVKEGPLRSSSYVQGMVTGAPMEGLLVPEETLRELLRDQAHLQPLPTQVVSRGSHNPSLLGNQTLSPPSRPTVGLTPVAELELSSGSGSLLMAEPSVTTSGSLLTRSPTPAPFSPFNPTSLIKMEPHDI
Chain of ELF1 (P32519 whole entry): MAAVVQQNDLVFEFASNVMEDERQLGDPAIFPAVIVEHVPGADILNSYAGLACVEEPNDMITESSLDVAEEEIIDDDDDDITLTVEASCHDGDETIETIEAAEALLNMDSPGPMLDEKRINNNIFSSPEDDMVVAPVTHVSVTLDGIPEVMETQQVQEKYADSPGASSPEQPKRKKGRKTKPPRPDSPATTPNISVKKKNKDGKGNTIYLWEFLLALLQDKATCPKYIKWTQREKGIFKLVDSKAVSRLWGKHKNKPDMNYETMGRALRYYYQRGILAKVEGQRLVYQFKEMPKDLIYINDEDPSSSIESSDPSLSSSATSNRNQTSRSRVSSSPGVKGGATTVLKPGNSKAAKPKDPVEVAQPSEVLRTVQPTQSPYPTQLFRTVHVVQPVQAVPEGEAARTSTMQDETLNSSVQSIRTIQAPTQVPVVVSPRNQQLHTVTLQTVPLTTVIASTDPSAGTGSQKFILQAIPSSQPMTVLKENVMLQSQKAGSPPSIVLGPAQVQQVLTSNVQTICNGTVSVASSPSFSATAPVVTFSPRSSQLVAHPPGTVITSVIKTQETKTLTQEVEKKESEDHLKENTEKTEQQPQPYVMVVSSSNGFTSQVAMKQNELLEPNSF
Chain of ETV5 (P41161 whole entry): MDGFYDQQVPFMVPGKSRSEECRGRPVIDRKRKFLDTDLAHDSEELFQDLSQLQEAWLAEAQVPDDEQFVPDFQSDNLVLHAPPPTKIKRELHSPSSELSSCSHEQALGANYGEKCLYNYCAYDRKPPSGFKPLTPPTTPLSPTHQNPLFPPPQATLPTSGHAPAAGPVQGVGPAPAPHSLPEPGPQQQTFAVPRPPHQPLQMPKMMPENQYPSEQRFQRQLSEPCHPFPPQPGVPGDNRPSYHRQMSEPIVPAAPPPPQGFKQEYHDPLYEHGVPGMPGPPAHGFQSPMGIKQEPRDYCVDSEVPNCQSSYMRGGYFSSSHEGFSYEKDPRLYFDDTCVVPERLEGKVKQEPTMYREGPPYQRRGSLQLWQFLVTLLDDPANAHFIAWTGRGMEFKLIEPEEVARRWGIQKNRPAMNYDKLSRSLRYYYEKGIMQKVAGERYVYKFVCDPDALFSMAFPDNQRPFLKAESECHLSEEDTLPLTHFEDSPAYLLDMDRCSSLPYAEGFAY
Chain of SPIB (Q01892 whole entry): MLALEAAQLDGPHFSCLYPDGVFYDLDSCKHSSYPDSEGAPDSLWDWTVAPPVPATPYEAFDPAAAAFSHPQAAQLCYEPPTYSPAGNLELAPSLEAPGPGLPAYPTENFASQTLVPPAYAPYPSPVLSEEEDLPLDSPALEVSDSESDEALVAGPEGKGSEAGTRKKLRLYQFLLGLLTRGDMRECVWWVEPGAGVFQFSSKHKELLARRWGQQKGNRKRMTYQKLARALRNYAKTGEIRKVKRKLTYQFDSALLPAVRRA
Chain of CRX (O43186 whole entry): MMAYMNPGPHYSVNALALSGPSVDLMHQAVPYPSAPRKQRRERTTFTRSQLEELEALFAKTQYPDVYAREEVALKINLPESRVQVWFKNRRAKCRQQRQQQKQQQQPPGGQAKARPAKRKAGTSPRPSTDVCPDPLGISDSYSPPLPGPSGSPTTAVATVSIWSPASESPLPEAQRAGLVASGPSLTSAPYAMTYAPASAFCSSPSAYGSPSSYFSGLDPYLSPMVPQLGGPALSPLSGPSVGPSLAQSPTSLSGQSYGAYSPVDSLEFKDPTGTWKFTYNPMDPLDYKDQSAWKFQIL

Regarding TACGTC, the binding signal in [1] is 1.19 fold enrichment (6-mer frequency, TF over GST control); in assay [2] it was 1.16 fold enrichment (6-mer frequency, TF over GST control); in assay [3], 1.13 fold enrichment (6-mer frequency, TF over GST control); in assay [4], 1.16 fold enrichment (6-mer frequency, TF over GST control); in assay [5], 1.13 fold enrichment (6-mer frequency, TF over GST control); in assay [6] it was 1.25 fold enrichment (6-mer frequency, TF over GST control). For the same sequence, the binding signal was 1.12 fold enrichment (6-mer frequency, TF over GST control) in [7]; 1.31 fold enrichment (6-mer frequency, TF over GST control) in assay [8]; 1.21 fold enrichment (6-mer frequency, TF over GST control) in assay [9]; 1.24 fold enrichment (6-mer frequency, TF over GST control) in assay [10]; 1.13 fold enrichment (6-mer frequency, TF over GST control) in assay [11]; 1.03 fold enrichment (6-mer frequency, TF over GST control) in assay [12]. The binding signal was 1.16 fold enrichment (6-mer frequency, TF over GST control) in [13]; 1.14 fold enrichment (6-mer frequency, TF over GST control) in assay [14]; 1.02 fold enrichment (6-mer frequency, TF over GST control) in assay [15]; 1.02 fold enrichment (6-mer frequency, TF over GST control) in assay [16]; 1 fold enrichment (6-mer frequency, TF over GST control) in assay [17]; 1.24 fold enrichment (6-mer frequency, TF over GST control) in assay [18].
